PubChem BioAssay
Active and inactive are the calls of the source. Unless noted, no rule for the calls is given here.

Experiments:
[1] = test system: XIP peptide (Xip251-270) binding; assay: XIP fragment 251-270 binding compounds – biochemical, small-molecule microarray, fluorescence 635/667 nm, 0.1 µg/mL protein, primary screen (AID 1182); conditions: fluorescent protein binding, 635 nm, higher = more signal, called active from +8 up or from −8 down
XIP peptide (Xip251-270) = assay: compounds binding XIP fragment 251-270 – biochemical, small-molecule microarray, fluorescence 635/667 nm, 0.5 µg/mL protein, primary screen (AID 1183); conditions: fluorescence 635 nm, higher = more signal
[2] = blood-stage malaria parasite viability loss – strain 3D7, DAPI fluorescence, 100 nL, primary screen (AID 1184);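 also: parasites grown inside human red blood cells in medium with human serum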; conditions: P. falciparum 3D7 growth, 3 d, higher = more signal
[3] = biological target: Homeobox protein Hox-A13 (Mus musculus) (UniProt Q62424); assay: disruptors of Hoxa13 oligonucleotide interaction – biochemical, fluorescence polarization, labeled oligonucleotide, primary screen (AID 1185); conditions: Hoxa13:DNA binding, 15 min, higher = more signal, called active from +8 up or from −8 down
[4] = blockers of DNA damage checkpoint Chk1 activation – imaging, HeLa, hydroxyurea, phospho-Chk1 antibody, percent positive cells, primary screen (AID 1186); conditions: hydroxyurea-induced phospho-Chk1 immunofluorescence imaging, higher = more signal
[5] = blockers of DNA damage checkpoint Chk1 activation – imaging, HeLa, hydroxyurea, phospho-Chk1 nuclear intensity, primary screen (AID 1187); conditions: hydroxyurea-induced phospho-Chk1 immunofluorescence imaging, higher = more signal

Sequence of Homeobox protein Hox-A13 (Mus musculus) (Q62424 whole entry, looked up): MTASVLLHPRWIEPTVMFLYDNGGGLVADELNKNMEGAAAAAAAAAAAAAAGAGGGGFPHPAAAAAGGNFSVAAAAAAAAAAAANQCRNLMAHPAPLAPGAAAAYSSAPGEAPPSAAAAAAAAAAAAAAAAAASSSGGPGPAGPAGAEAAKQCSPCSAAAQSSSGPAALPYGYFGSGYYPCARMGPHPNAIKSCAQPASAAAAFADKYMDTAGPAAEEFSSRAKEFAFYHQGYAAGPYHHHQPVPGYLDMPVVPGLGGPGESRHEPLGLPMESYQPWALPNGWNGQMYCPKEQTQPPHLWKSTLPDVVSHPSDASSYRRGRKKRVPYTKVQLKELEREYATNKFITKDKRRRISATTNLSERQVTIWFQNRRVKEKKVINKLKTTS

Structure (SMILES)	composite z-score [1]	composite z-score (XIP peptide (Xip251-270))	z-score [2]	z-score [3]	z-score [4]	z-score [5]
C=C[C@H](C)[C@H](OC(=O)Nc1ccc(SC)cc1)c1ccc(OCCO)cc1	2.81 (inactive)	0.232	-0.563	-5.1 (inactive)	-1.34 (inactive)	-0.511 (inactive)
CC(C)[Si](C#CCCCC#N)(O[C@H](c1ccccc1)c1cn(Cc2ccccc2)nn1)C(C)C	0.206 (inactive)	0.391	0.559	-1.61 (inactive)	-0.727 (inactive)	-0.29 (inactive)
COc1ccc([Si](C)(C)[C@H]2[C@H](CC(=O)N3CCC[C@H]3CO)O[C@@]3(C(=O)N(Cc4ccc(N5CCOC5=O)cc4)c4ccccc43)[C@@H]2C)cc1	0.214 (inactive)	0.719	-0.738	-3.99 (inactive)	0.222 (inactive)	0.0857 (inactive)
COc1ccc(CCNC(=O)[C@@]2(c3ccc([N+](=O)[O-])cc3)CC(=O)N(C3CCCCC3)[C@@H]2c2ccc(CO)cc2)cc1	1.48 (inactive)	0.662	-0.171	-4.2 (inactive)	-0.192 (inactive)	0.0527 (inactive)
CN(C)C(=O)[C@@]1(Cc2ccccc2CN=[N+]=[N-])N=C(c2ccc(OCCCO)cc2)O[C@H]1c1ccccc1N=[N+]=[N-]	0.458 (inactive)	0.822	-2.02	-0.638 (inactive)	-0.0351 (inactive)	-0.336 (inactive)
COc1cc(C(O)C2C=CC3C(=O)N(C)C(=O)C3N2Nc2ccccc2)cc(OC)c1OC (stereo not drawn)	1.13 (inactive)	-0.0114	-0.164	-3.7 (inactive)	-0.129 (inactive)	-0.0016 (inactive)
Cc1ccc(S[C@]2(C(=O)NCCN3CCOCC3)CC(=O)N(Cc3ccccc3Cl)[C@@H]2c2ccc(CO)cc2I)cc1	0.676 (inactive)	0.433	-0.244	-2.18 (inactive)	0.0327 (inactive)	0.421 (inactive)
CCCC[C@@H](O)C1=C(COC)C[C@H]2C(=O)N(C)C(=O)[C@H]2[C@H]1CO	-0.703 (inactive)	0.336	-0.68	-1.8 (inactive)	-0.476 (inactive)	0.0423 (inactive)
CCCC#C[Si](O[C@H](CC)c1cn([C@H](C)c2ccccc2)nn1)(C(C)C)C(C)C	0.062 (inactive)	0.78	-0.285	-0.652 (inactive)	-0.673 (inactive)	-0.399 (inactive)
CO[C@H]1O[C@H](CO)[C@@H](OC(=O)Nc2ccccc2)[C@H](OC(=O)c2cc3ccccc3[nH]2)[C@H]1OC(=O)c1cc2ccccc2[nH]1	2.41 (inactive)	0.783	-1.83	-4.4 (inactive)	-0.389 (inactive)	-0.562 (inactive)
CN(C)C(=O)[C@]1(Cc2ccccc2CN=[N+]=[N-])N=C(c2ccc(OCCCO)cc2)O[C@@H]1c1ccccc1	0.908 (inactive)	0.738	-2.78	-6.11 (inactive)	-0.52 (inactive)	-0.266 (inactive)
Cn1cccc1C(O)C1C=CC2C(=O)N(c3ccccc3)C(=O)C2N1Nc1ccccc1 (stereo not drawn)	0.622 (inactive)	0.801	-0.255	-4.04 (inactive)	0.121 (inactive)	-0.436 (inactive)
COC(=O)C1=CC(CCCO)=CC(c2cccs2)N(C)C=C1C(=O)OC (stereo not drawn)	0.0334 (inactive)	0.819	-0.389	-7.53 (inactive)	0.176 (inactive)	0.219 (inactive)
COc1cc(NN2C(C(O)c3ccco3)C=CC3C(=O)N(C)C(=O)C32)cc(OC)c1OC (stereo not drawn)	-0.0656 (inactive)	-0.423	-0.188	-3.41 (inactive)	0.476 (inactive)	0.18 (inactive)
C#CCN([C@@H](Cc1ccccc1)C(=O)OC)[C@@H](/C=C/C1CC1)[C@H](O)Cc1ccccc1	-0.0272 (inactive)	-0.194	-1.12	-6.42 (inactive)	-0.121 (inactive)	0.134 (inactive)
CCOc1cc(C(O)C2C=CC3C(=O)NC(=O)C3N2Nc2ccc(Cl)cc2Cl)ccc1O (stereo not drawn)	-0.736 (inactive)	0.966	0.0361	-2.05 (inactive)	0.394 (inactive)	0.627 (inactive)
COC(=O)[C@@]1(Cc2ccc(OC)cc2)[C@H]2c3cc(C(=O)N4CCCC4)n(CCc4c[nH]c5ccc(OC)cc45)c3C[C@H]2CN1C(=O)c1ccccc1	0.203 (inactive)	0.0718	-1.71	-2.82 (inactive)	0.513 (inactive)	0.399 (inactive)
O=C1O[C@H](c2ccccc2)[C@H](c2ccccc2)N2[C@H]1[C@@H](C(=O)O)[C@]1(C(=O)Nc3ccc(C#CCCO)cc31)[C@H]2c1ccccc1OCCO	0.154 (inactive)	0.736	-1.08	-6.55 (inactive)	0.55 (inactive)	0.175 (inactive)
O[C@@H](Cc1ccccc1)[C@@H](/C=C/C1CC1)N(CC#Cc1ccccc1)Cc1ccccc1Br	-0.112 (inactive)	0.13	-2.81	-0.167 (inactive)	-0.36 (inactive)	-0.214 (inactive)
CCCC=C(CCC)[C@@H](NS(=O)(=O)CC12CCC(CC1=O)C2(C)C)c1ccc(C(=O)OC)cc1 (stereo partly drawn)	-0.341 (inactive)	0.316	-0.384	-2.11 (inactive)	-0.225 (inactive)	-0.276 (inactive)
O=C1C2C=CC(C(O)c3ccco3)N(Nc3ccccc3F)C2C(=O)N1c1ccccc1 (stereo not drawn)	0.36 (inactive)	-0.139	1.09	-1.61 (inactive)	0.456 (inactive)	0.257 (inactive)
CCCNC(=O)[C@@]1(C)c2ccccc2C(=O)N(c2ccc(C)cn2)[C@H]1c1ccc(CO)cc1	0.635 (inactive)	0.386	1.01	-1.63 (inactive)	0.0068 (inactive)	-0.172 (inactive)

Structure (SMILES)	composite z-score [1]	composite z-score (XIP peptide (Xip251-270))	z-score [2]	z-score [3]	z-score [4]	z-score [5]
CCCCC(CC)C(O)C1C=CC2C(=O)N(c3ccccc3)C(=O)C2N1Nc1ccccc1F (stereo not drawn)	0.634 (inactive)	0.0509	-0.579	-2.25 (inactive)	0.322 (inactive)	0.195 (inactive)
C=CCC(OC(C)=O)[C@@H]1[C@@H](N(Cc2ccc(-c3cccc(C(F)(F)F)c3)o2)C(=O)Cc2ccc(OC)cc2)c2cc(OCCCO)ccc2N1C(=O)c1ccc(-c2ccccc2)cc1 (stereo partly drawn)	0.169 (inactive)	-0.0425	-2.78	-1.67 (inactive)	0.152 (inactive)	0.463 (inactive)
CC1CC/C=C\[C@H]2OC34C=CCN(C(C)(C)C)C(=O)[C@H]3N(CCCCCO)C(=O)[C@@H]4C2C(=O)O1 (stereo partly drawn)	0.28 (inactive)	-0.48	-0.375	-4.58 (inactive)	0.139 (inactive)	0.408 (inactive)
C=C[C@H]1C(C(=O)OCC)=CC[C@@H](c2ccccc2)N1S(=O)(=O)c1ccc(C)cc1	0.413 (inactive)	0.635	-1.89	-2.34 (inactive)	-0.229 (inactive)	-0.732 (inactive)
COC(=O)[C@@]1(Cc2ccc(F)cc2)[C@H]2c3cc(C(=O)N4CCCC4)n(Cc4ccc(C)c(F)c4F)c3C[C@H]2CN1C(=O)c1ccccc1	-0.0082 (inactive)	-0.953	-1.53	-6.02 (inactive)	0.533 (inactive)	0.459 (inactive)
COCCOC(=O)N1C(=O)[C@@]2(c3cc(C#CCC(C(=O)OC)C(=O)OC)ccc31)[C@H](c1ccc(OCCO)cc1)N1[C@H](c3ccccc3)[C@H](c3ccccc3)OC(=O)[C@H]1[C@@H]2C(=O)N1CCc2cc(OC)c(OC)cc2C1	1.24 (inactive)	0.727	-2	2.86 (inactive)	-0.0277 (inactive)	0.246 (inactive)
C=C(C(=O)CC[C@H](OC(=O)c1ccccc1-c1ccccc1C(=O)O)c1cccc(OCCO)c1)C(C)C	-0.145 (inactive)	0.232	-2.12	-5.93 (inactive)	0.442 (inactive)	-0.51 (inactive)
CC(C)=C1C(=O)C(c2ccccc2)=C2CN3C(=O)N(CCc4ccccc4)C(=O)[C@]3(Cc3ccc(C(F)(F)F)cc3)[C@H]21	1.05 (inactive)	-0.498	-0.503	-1.59 (inactive)	0.551 (inactive)	0.465 (inactive)
COCC(=C=CC[C@H](O)c1ccccc1OCCO)C[C@H](O)c1ccccn1	-0.488 (inactive)	0.0608	-0.259	-4.52 (inactive)	-2.25 (inactive)	-1.6 (inactive)
COCC(=C=CC[C@H](O)c1ccc(CO)o1)CCO	-0.224 (inactive)	0.297	1.08	-3.75 (inactive)	0.625 (inactive)	0.295 (inactive)
[N-]=[N+]=Nc1ccccc1C[C@]1(C(=O)NCCN2CCOCC2)COC(c2ccc(OCCCO)cc2)=N1	0.728 (inactive)	0.256	-1.06	-6.04 (inactive)	-0.566 (inactive)	-0.17 (inactive)
COC(=O)[C@@H]1N=C(c2ccc(OCCCO)cc2)O[C@@H]1C	0.0312 (inactive)	0.232	0.985	-2.44 (inactive)	-0.749 (inactive)	-0.626 (inactive)
CCCCCN1CC=CC23O[C@@H]4/C=C\CCC(C)OC(=O)C4[C@H]2C(=O)N(C(CO)C(C)C)[C@@H]3C1=O (stereo partly drawn)	0.733 (inactive)	0.761	-1.07	-5.72 (inactive)	-0.584 (inactive)	-0.113 (inactive)
COCCOC(=O)N1C(=O)[C@@]2(c3cc(C#CCNC(N)=O)ccc31)[C@H](C(N)=O)[C@H]1C(=O)O[C@H](c3ccccc3)[C@H](c3ccccc3)N1[C@@H]2c1ccccc1OCCO	0.253 (inactive)	0.485	0.0701	-2.45 (inactive)	0.0661 (inactive)	0.588 (inactive)
CC(=O)N1CC2(CC2)CC1c1ccccc1 (stereo not drawn)	0.485 (inactive)	0.915	-0.0608	-1.06 (inactive)	0.465 (inactive)	0.444 (inactive)
CC(C)[Si](C#C[Si](C(C)C)(C(C)C)C(C)C)(O[C@H](c1ccccc1)c1cn(Cc2ccccc2)nn1)C(C)C	-0.464 (inactive)	-0.0753	-0.122	0.371 (inactive)	-0.269 (inactive)	-0.216 (inactive)
NC(=O)NCC#Cc1ccc2c(c1)[C@]1(C(=O)N2)[C@H](c2ccccc2OCCO)N2[C@H](c3ccccc3)[C@H](c3ccccc3)OC(=O)[C@H]2[C@@H]1C(=O)NC[C@H](O)c1ccccc1	0.427 (inactive)	0.209	-0.521	-3.58 (inactive)	-0.552 (inactive)	-0.793 (inactive)
C=CC[C@@]1(C(=O)NCCCOC)N=C(c2ccc(OCCCO)cc2)O[C@@H]1c1ccccc1N=[N+]=[N-]	0.05 (inactive)	0.516	-2.29	-6.15 (inactive)	-0.679 (inactive)	-0.6 (inactive)
C=C(/C(=C/C[C@H](OC(C)=O)c1ccc(CO)o1)c1cnc2ccccc2c1)C(C)C	0.0103 (inactive)	0.769	-1.14	-6.46 (inactive)	-0.136 (inactive)	0.181 (inactive)
O=C(O)[C@@H]1[C@@H]2C(=O)N(c3ccccc3)C(=O)[C@@H]2C[C@@H]1Sc1ccccc1	-0.213 (inactive)	0.463	0.0183	-2.65 (inactive)	0.701 (inactive)	-0.162 (inactive)
CCOC(=O)C[C@H]1[C@H](OC(=O)Cc2ccc3c(c2)OCO3)[C@@H](NC(=O)c2ccc3ccccc3n2)c2cc(OCCCO)ccc2N1C(=O)c1ccc2ccccc2n1	-0.113 (inactive)	0.66	-2.58	-2.98 (inactive)	-0.663 (inactive)	-0.162 (inactive)
